# Bioassay records deposited in PubChem by National Center for Advancing Translational Sciences (NCATS).
# Pf Dd2 growth: Plasmodium falciparum Dd2 growth inhibition; Potency, µM (titrated, usually from 28.9 µM), without a hit: at the highest dose activity, negative = inhibition, hits mostly inhibitors; 120,000 compounds, 4.3% hits; P. falciparum Dd2 growth, SYBR Green, 72 h; active = well fitted inhibition curve with a large enough effect;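 also: plate controls were DMSO vehicle for no effect and reference drug for full effect; nearly all actives have a fitted effect of over 65% in size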
#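 Infected erythrocytes (Dd2, 0.3% parasitemia, 2.5% hematocrit final) are added to compound in RPMI-1640/Albumax II medium, grown 72 h at 37C in low oxygen, then lysed with saponin/Triton-X containing SYBR Green and read by fluorescence.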
# Active calls of the source: *; i = inactive; [ ] = remark or other dose. The full list was thinned out, with hits kept by preference. Potency is read from the fitted curve at half-maximal effect.
SMILES,Pf Dd2 growth
CNC(=O)Nc1ccc(C)n(CC(=O)NCc2ccccc2C)c1=O,-3%
CC(C)c1csc(CN2CC[C@@H](c3ccc4c(c3)OCO4)[C@H](O)C2)n1,-14%
CCc1ccc(-n2c(=O)c3cccnc3n2CC(=O)Nc2ccccc2C(F)(F)F)cc1,11µM*
CC(=O)N1CC2(CCCN(Cc3ccc(Cl)cc3)C2)Cc2ccccc21 (stereo not drawn),-14%
Nc1cccc(-c2cn(C[C@H]3CC4CCN3C[C@@H]4C(=O)Nc3ccccc3)nn2)c1 (stereo partly drawn),7.9µM*
O=C(NCc1cccnc1)c1nc(-c2ccc(F)cc2)c2cnccn12,-5%
Cc1cccc(C(=O)NC2CCN(c3cc(-c4ccc(F)cc4)[nH]n3)C2)c1 (stereo not drawn),10µM*
Cc1ccc(CNC(=O)Cn2c3ncccc3c(=O)n2-c2ccccc2)cc1,39%
CCc1nc2c(c(-c3ccc(OC)cc3)n1)CN(C(=O)c1ccc(OC)cc1)CC2,-15%
CC(C)(O)C#Cc1ccc(CN2CC[C@@H](c3ccc(F)cc3)[C@H](O)C2)s1,i
O=C1CCN(C(=O)c2ccoc2)CCCCCCN1,-11%
NC(=O)c1ccc(-c2cccc3c2CCNC3)s1,-5%
COCc1ncc(C)n1CCNC(=O)c1n[nH]c(=O)c2ccccc12,16%
COCCn1c(=O)n([C@H]2CCCN(C(=O)CC(C)C)C2)c2ncccc21,-6%
CCOCc1nc(C2CCCN(C(=O)C3(c4ccc(OC)cc4)CC3)C2)no1 (stereo not drawn),6%
COc1cccc(C(=O)N2CCOc3ccc(CN4CCCCC4)cc3C2)c1,i
CCc1nc2c(c(-c3ccc(OC)cc3)n1)CCN(Cc1ccc(C(F)(F)F)cc1)CC2,11µM*
COC(=O)[C@H](Cc1ccccc1)NC1CCN(c2cccc(NC(=O)CC3CCCC3)c2)CC1,-2%
CC1(C(=O)N2CCCC2C(=O)Nc2ccccc2Oc2cccnc2)CC1 (stereo not drawn),-15%
COc1cccc(CCC(=O)N2CCC3(CC2)N=C(c2ccc(Cl)cc2)NO3)c1,i
Cn1ccnc1CN1CCN(Cc2cc3n(n2)CCNC3)CC1,-13%
COc1ccc(C(=O)N2CC[C@H](c3nnc(-c4ccccc4)o3)C2)cc1,-17%[44.1 µM]
COCCN1CCCC2(CCN(C(=O)CCc3ccc(C)cc3)C2)C1=O (stereo not drawn),-4%
O=C(Cc1ccccc1Cl)N[C@@H]1CN(c2ncccn2)C[C@H]1CO,16%
CCCN1C(=O)CCc2cc(NC(=O)c3ccc(C)s3)ccc21,-11%
SMILES,Pf Dd2 growth
O=S(=O)(c1ccc2nc(Nc3ccc(F)cc3)ccc2c1)N1CCCC1,i
COc1ccc(C(=O)N2CCCCCNC(=O)[C@@H]3CCC[C@@H]32)c(OC)c1,7%
CC(C)NC(=O)OC[C@H]1C[C@@H]2CCN1C[C@@H]2c1cc(-c2ccc3ccccc3c2)nn1C,i
COc1ccccc1-c1nc(C(=O)NCc2cccs2)n2ccccc12,i
Cc1cccc([C@H]2C[C@@H](O)[C@@H](O)[C@@H]2NCC2CCCC2)c1,-3%[44.1 µM]
O=C(c1cnc2c(c1)N(C(=O)CCc1ccccc1)CCC2)N1CCC(c2ccccc2)CC1,132%
COc1ccc(-c2noc([C@@H]3Cc4nc[nH]c4CN3C(=O)Nc3ccc(C)cc3)n2)cc1,-12%[44.1 µM]
CN1CCC(O)(Cc2nc3c([nH]2)CC(C)(C)CNC3=O)CC1,11%
O=C(c1cc(-c2cccc(C(F)(F)F)c2)c2nncn2n1)N1CCCC1,-21%
CN(C)c1ccc(CN2CCC3(CC2)NC(=O)c2ccccc2O3)cc1,i
COC(=O)CNC(=O)C1c2ccccc2C(=O)N(C2CCCC2)C12CCCCC2 (stereo not drawn),-15%
CCOC(=O)c1cnc2ccc(Cl)cc2c1Nc1ccc(N2CCOCC2)cc1,8.9µM*
COc1ccc2c(c1)C1(CCN(C(=O)CCc3ccccc3)C1)C(=O)N2C (stereo not drawn),-2%
CC(=O)Nc1ccc(S(=O)(=O)N[C@H]2CO[C@H]3[C@@H]2OC[C@H]3OC(=O)Nc2ccc(Oc3ccccc3)cc2)cc1,6.3µM*
COc1ccc(C)cc1NC(=O)C(=O)NCC1(c2ccccc2)CCCC1,15%
NC1CCc2nn(CC(=O)NCc3ccc(F)cc3Cl)c(=O)n2CC1 (stereo not drawn),29%
COc1ccc(CNC(=O)[C@@H]2Cc3nc[nH]c3CN2Cc2ccc(C(=O)O)cc2)cc1,1%[44.1 µM]
CN1CCCC1CCNc1nccc(-c2cnn(-c3ccc(F)cc3)c2)n1 (stereo not drawn),8.9µM*
COc1ccc(CC(=O)N2CCC(Cc3nc(-c4ccc(F)cc4)no3)CC2)cc1,12%
O=C(NCCCN1CCN(c2ccccc2)CC1)c1ccc2nc(CCc3ccccc3)oc2c1,7.9µM*
COc1cc(NC(=O)C2CCN(c3nnc(C)c4c(C)n(-c5ccccc5)nc34)CC2)cc(OC)c1,-16%
Cn1ncc(N2CCC(C(=O)Nc3ccccc3CCc3ccccn3)C2)cc1=O (stereo not drawn),-16%
CCOc1cc(C2CC(=O)Nc3c2c(C)nn3-c2nc(C)cc(C)n2)ccc1O (stereo not drawn),-28%
NS(=O)(=O)c1ccc(CCNc2nc3c(-c4cccc(F)c4)nnn3c3ccc(Cl)cc23)cc1,11µM*
OCc1ccc(CN2C[C@H](O)C[C@H]2c2nc(Cc3ccc(F)cc3Cl)no2)o1,-4%[44.1 µM]
SMILES,Pf Dd2 growth
c1cc2nnc(C3CCC3)n2nc1N1CCOCC1,-25%
CC1(C)[C@H]2CC[C@@H](CNC(=O)c3cccnc3)[C@@H]1C2,-6%[44.1 µM]
COc1ccc(C(C)NC(=O)c2noc(-c3ccc4c(c3)OCO4)n2)cc1 (stereo not drawn),0%
CCOC(=O)C1CCN(c2cc3c(cc2NC(=O)c2ccc(OC)c(OC)c2)n(C)c(=O)n3C)CC1,8.9µM*
Cn1cc(-c2cnc3[nH]cc(CC(=O)NC4CCC4)c3c2)cn1,i
COc1cc(NC(=O)N2c3ccccc3CC2c2nc(C3CC3)no2)cc(OC)c1 (stereo not drawn),i[5.79 µM]
Cc1ccc(O)c(C(CC(=O)NCC2(c3ccccc3)CCCC2)c2ccccc2)c1 (stereo not drawn),10µM*
CCCN1CCN(CCCNC(=O)c2ccc3c(c2)sc2nc(-c4ccc(OC)cc4)cn23)CC1,1µM*
COc1cc(CN2C[C@@H](CO)[C@H](NC(=O)c3cccnc3)C2)ccc1F,-9%
O=C(NCc1ccco1)C1CC(c2ccccc2)CN(C(=O)c2ccccc2F)C1 (stereo not drawn),i
O=C(Nc1cccc(Cl)c1)N1CCC2(CC1)SCC(=O)N2Cc1ccco1,-3%
CN(C)C[C@@H]1CN(S(C)(=O)=O)C[C@H]1N,i
COc1ccc(OC)c(S(=O)(=O)N[C@H]2CO[C@H]3[C@@H]2OC[C@H]3OC(=O)Nc2ccc(Oc3ccccc3)cc2)c1,-24%
CC1CCN(S(=O)(=O)c2ccc3nc(Nc4cccc(C(F)(F)F)c4)ccc3c2)CC1,4.5µM*
NCCC[C@@H](N)C(=O)N1CCC2(CCC(=O)N(Cc3ccccc3)C2)CC1,11%
Cc1nc(CC2CCN(C(=O)c3cccn3C)CC2)n[nH]1,-3%
CN1CCC(C(=O)N2C3CCC2CN(Cc2cccnc2)C3)CC1,-3%
